According to PubChem BioAssay (Tox21):
Where “and” joins values, the source holds several entries; their conditions need not be identical. Equal values may be shown once. Records with an inconclusive call do not appear. Some structures have more than one record in an assay (separate samples or runs), and their calls can disagree. Calls of active or inactive are those of the source. The call rests on the fitted dose curve; in most records, active means well fitted inhibition curve with a large enough effect in the repeat runs; inconclusive means weak or mixed curves; inactive means no such curve, though single readings can be large or run the other way.

target: Cytochrome P450 2C19 (Homo sapiens) (UniProt P33261); experiment: Cytochrome P450 Family 2 Subfamily C Member 19 (CYP2C19) small molecule antagonists: luciferase reporter qHTS assay (AID 1671197); conditions: P450-Glo CYP2C19 enzyme, luciferin luminescence, 1 h; series mostly up to 115 µM; further: nearly all actives have a fitted effect of over 65% in size
Source text: National Center for Advancing Translational Sciences [NCATS]
U.S. Environmental Protection Agency [EPA]
National Institutes of Environmental Health Sciences [NIEHS]
National Toxicology Program [NTP]
U.S. Food and Drug Administration [FDA]
Cytochrome P450 (CYP) enzymes are membrane-bound hemeproteins that play a key role in metabolism of drugs and xenobiotics. Evaluation of the effect of chemicals on CYP isozymes is useful to minimize the adverse drug reactions and toxicities in drug development process. Tox21 chemicals were tested for their effect on CYP enzyme activities by using P450-Glo (TM) screening systems (Promega Corporation, Madison, WI). These systems provide a luminescent method containing proluciferin substrates and are converted to luciferin products by CYP isozymes. The luciferin products formed are detected with a luciferin detection reagent, and the amount of light produced is proportional to CYP activity. P450-Glo (TM) CYP2C19 screening system (Catalog. No. V9880) was used to detect the compounds that interfere in CYP2C19 activity. The positive control compound used for CYP2C19 assay is ketoconazole (Sigma-Aldrich, St. Louis, MO).
Tox21 Assay Protocol Summary:
Two ul of enzyme-substrate mix was dispensed into medium binding white/solid 1536-well plates (Greiner Bio-One North America Inc., Monroe, NC) using a BioRaptr Flying Reagent Dispenser (FRD, Beckman Coulter, Brea, CA). Compounds dissolved in DMSO and positive control (ketoconazole) were transferred to the assay plates at 23 nl using a Pintool station (Wako, San Diego, CA). The assay plates were incubated at room temperature for 10 min. Then 2 ul of NADPH regeneration solution was added to each well of the assay plates using an FRD and incubated at 37C for 1 h. The reaction was stopped by adding 4 ul of detection reagent using an FRD and after 20 min incubation at room temperature the luminescence signal was measured using a ViewLux plate reader (Perkin Elmer, Shelton, CT). Data were expressed as relative luminescence units.
On the % scale 0 is the no-effect control and ±100 the full control effect; potency means the concentration at half of the fitted maximal effect.

Sequence of Cytochrome P450 2C19 (Homo sapiens) (P33261 whole entry, looked up): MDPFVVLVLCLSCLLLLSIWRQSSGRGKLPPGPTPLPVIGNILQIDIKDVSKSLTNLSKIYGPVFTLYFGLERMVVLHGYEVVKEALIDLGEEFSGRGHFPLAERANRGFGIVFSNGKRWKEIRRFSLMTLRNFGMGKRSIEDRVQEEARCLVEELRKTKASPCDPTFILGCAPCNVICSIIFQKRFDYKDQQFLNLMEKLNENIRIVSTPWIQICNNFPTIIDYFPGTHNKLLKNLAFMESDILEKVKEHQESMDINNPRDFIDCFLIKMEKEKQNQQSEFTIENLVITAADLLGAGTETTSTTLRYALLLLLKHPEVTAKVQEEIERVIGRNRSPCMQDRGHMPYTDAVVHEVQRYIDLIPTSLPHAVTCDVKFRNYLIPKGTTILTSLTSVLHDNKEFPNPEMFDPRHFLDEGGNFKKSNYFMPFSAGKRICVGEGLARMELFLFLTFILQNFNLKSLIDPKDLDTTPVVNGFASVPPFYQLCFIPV

Compound	Potency	activity change, negative = inhibition
Cc1ccc(N)c([N+](=O)[O-])c1	39.4 µM (active)	–
CC(C)[C@@H]1CC[C@@H](C)CC1=O	31.7 µM (active) and inactive	–
O=C(O)CCCC(=O)O	22 µM (active) and inactive	–
COCCOCCOCCO	inactive	–
Cc1ccc(S(=O)(=O)O)cc1C	inactive	–
COC(=O)C(C)Oc1ccc(Oc2ncc(C(F)(F)F)cc2Cl)cc1 (stereo not given)	40.4 µM (active) and 39.9 µM (active)	–
CN(C)/N=N/c1nc[nH]c1C(N)=O	inactive	–
CC(=O)O[C@]1(C(C)=O)CC[C@H]2[C@@H]3C=C(C)C4=CC(=O)CC[C@]4(C)[C@H]3CC[C@@]21C	7.1 µM (active) and 6.92 µM (active)	–
CCOC(=O)C(C)Oc1ccc(Oc2cnc3cc(Cl)ccc3n2)cc1 (stereo not given)	33.3 µM (active)	–
CC(C)=CCO	inactive	–
CC1(C)NC(=O)N(c2ccc([N+](=O)[O-])c(C(F)(F)F)c2)C1=O	2.52 µM (active) and 1.38 µM (active)	–
CCCN1C=CN(C)C1	inactive	–
Cc1ccc(/C(=C\CN2CCCC2)c2ccccn2)cc1	inactive	–
COC(=O)CC(=O)OC	41.6 µM (active) and inactive	–
CC1=CC(C)(C)Nc2ccccc21	75.6 µM (active)	–
Cc1cccc(Nc2ccccc2C(=O)O)c1C	inactive	–
c1ccc2c(c1)ccc1cc3c(ccc4ccccc43)cc12	inactive	–
C=C[C@H]1CN2CC[C@H]1C[C@H]2[C@H](O)c1ccnc2ccc(OC)cc12	inactive	–
C=C[Si](OCCOC)(OCCOC)OCCOC	inactive	–
c1ccc2c(c1)ccc1ncccc12	35.3 µM (active) and 79.6 µM (active)	–

Compound	Potency	activity change, negative = inhibition
O=C1OC2(c3ccccc31)c1cc(I)c(O)c(I)c1Oc1c2cc(I)c(O)c1I	56.5 µM (active) and 18 µM (active) and 5.43 µM (active)	–
Cc1ccc(C)c(O)c1	30.9 µM (active) and inactive	–
CC(=O)O[C@]1(C(C)=O)CC[C@H]2[C@@H]3C=C(Cl)C4=CC(=O)CC[C@]4(C)[C@H]3CC[C@@]21C	12.6 µM (active) and 4.36 µM (active)	–
IC(I)I	39.9 µM (active) and 89.4 µM (active)	–
Cc1ccc(S(=O)(=O)NCl)cc1	inactive	–
CCCCCC=O	inactive	–
CCCCCCCCCCC(CO)CCCCCCCC (stereo not given)	inactive	–
c1ccc2ncccc2c1	inactive	–
CC(C)(C)c1cccc(C(C)(C)C)c1O	55.1 µM (active) and inactive	–
OC[C@@H](O)[C@@H](O[C@@H]1O[C@H](CO)[C@H](O)[C@H](O)[C@H]1O)[C@H](O)[C@@H](O)CO	inactive	–
O=[Se](O)O	56.5 µM (active)	-23.6% [at 23.6 µM] (inactive)
CCCCCCCCCCCCO	31.3 µM (active)	–
CCCCCCCCCCCCCO	71.8 µM (active) and 36.9 µM (active)	–
Nc1ccc(N)c(Cl)c1	3.17 µM (active) and 5.03 µM (active)	–
CCc1cccc2c3c([nH]c12)C(CC)(CC(=O)O)OCC3 (stereo not given)	39.8 µM (active)	–
C=C[C@@]1(C)CC(=O)[C@]2(O)[C@@]3(C)[C@@H](O)CCC(C)(C)[C@@H]3[C@H](O)[C@H](OC(C)=O)[C@@]2(C)O1	39.9 µM (active)	–
Cc1ccc(C(C)(C)C)c(O)c1	30.7 µM (active) and 39.9 µM (active)	–
C=CC(=O)OCCCC	inactive	–
c1ccc2cc3ccccc3cc2c1	41.2 µM (active) and 79.6 µM (active)	–
